Laboratory results: PubChem BioAssay (Tox21)
Several values for one entry are separate records, joined by “and”; a condition that tells them apart may be missing. Identical values can stand only once. Inconclusive results are not listed. Activity calls are given as the source filed them. Unless noted, calls come from the whole dose curve; as a rule, active = well fitted curve in the direction sought with a large enough effect in the repeat runs; inconclusive = weak or mixed curves; inactive = flat fitted curve, though single readings scatter.

Legend:
[1] = qHTS assay to test for compound auto fluorescence at 535 nm (green) in HEK293 cells (AID 720680)
[2] = qHTS assay to test for compound auto fluorescence at 460 nm (blue) in HEK293 cell free culture (AID 720681)
Summary of the method: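 Test compounds were pinned into cell-free culture medium (DMEM with 10% FBS) and fluorescence was read directly at Ex/Em 405/460 nm. Signals were expressed as fluorescence equivalents of triamterene, with DMSO vehicle as control.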

[3] = qHTS assay to test for compound auto fluorescence at 535 nm (green) in HEK293 cell free culture (AID 720682)
Summary of the method: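 Fluorescein serves as the green reference fluorophore; each compound's intrinsic emission at 535 nm (excitation 485 nm) is reported as an equivalent amount of that dye, measured in serum-containing DMEM without cells.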

[4] = qHTS assay to test for compound auto fluorescence at 590 nm (red) in HEK293 cell free culture (AID 720683)
Summary of the method: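 Tox21 10K library compounds were pinned into cell-free DMEM with 10% FBS and fluorescence was read at excitation 540 nm. Activity is expressed as Rose Bengal sodium equivalency.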

[5] = qHTS assay to test for compound auto fluorescence at 590 nm (red) in HepG2 cell free culture (AID 720684)
Summary of the method: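 Red fluorescence (540 nm excitation, 590 nm emission) was measured after compound transfer into cell-free MEM supplemented with 10% FBS. Values are equivalencies against Rose Bengal sodium.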

[6] = qHTS assay to test for compound auto fluorescence at 460 nm (blue) in HepG2 cell free culture (AID 720685)
Summary of the method: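 Compound (23 nL) or DMSO pinned into cell-free MEM with 10% FBS; blue fluorescence read at 405/460 nm excitation/emission, expressed as auto-fluorescence equivalency to triamterene.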

[7] = qHTS assay to test for compound auto fluorescence at 535 nm (green) in HepG2 cell free culture (AID 720686)
[8] = target: Glucocorticoid receptor (Homo sapiens) (UniProt P04150); assay: qHTS assay to identify small molecule antagonists of the glucocorticoid receptor (GR) signaling pathway (AID 720692; active = well fitted inhibition curve with a large enough effect in the signal ratio in the repeat runs, not every such curve was filed as active; the % refers to the signal ratio; note: potency is the fitted concentration of half-maximal effect)
Chain of Glucocorticoid receptor (Homo sapiens) (P04150 whole entry, looked up): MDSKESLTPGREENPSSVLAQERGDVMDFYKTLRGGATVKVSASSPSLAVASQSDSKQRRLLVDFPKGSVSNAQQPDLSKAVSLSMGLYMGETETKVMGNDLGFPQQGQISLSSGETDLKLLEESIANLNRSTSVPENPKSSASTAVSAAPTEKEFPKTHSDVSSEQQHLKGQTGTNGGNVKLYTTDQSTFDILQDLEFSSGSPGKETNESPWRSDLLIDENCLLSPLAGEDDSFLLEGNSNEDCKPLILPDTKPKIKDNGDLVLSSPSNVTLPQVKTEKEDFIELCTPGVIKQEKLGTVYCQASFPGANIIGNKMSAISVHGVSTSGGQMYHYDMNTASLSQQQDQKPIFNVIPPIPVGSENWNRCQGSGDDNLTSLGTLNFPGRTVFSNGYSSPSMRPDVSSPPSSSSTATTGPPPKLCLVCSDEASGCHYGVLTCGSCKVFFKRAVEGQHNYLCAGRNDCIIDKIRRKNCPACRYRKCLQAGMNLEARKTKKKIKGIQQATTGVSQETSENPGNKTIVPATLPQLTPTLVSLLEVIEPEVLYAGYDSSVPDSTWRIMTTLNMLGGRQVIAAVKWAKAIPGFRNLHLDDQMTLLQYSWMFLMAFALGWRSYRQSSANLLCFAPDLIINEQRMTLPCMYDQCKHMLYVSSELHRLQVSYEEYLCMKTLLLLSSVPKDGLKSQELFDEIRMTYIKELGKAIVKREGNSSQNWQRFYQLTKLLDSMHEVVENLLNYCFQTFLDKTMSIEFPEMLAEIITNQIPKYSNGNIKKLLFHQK
Summary of the method: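 Dexamethasone (5 nM final) stimulated a stably integrated GRE-beta-lactamase reporter in HeLa cells during 18 h co-incubation with compounds; signal was quantified as fluorescence intensity of B/G FRET substrate after 2 h.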

[9] = qHTS assay to test for compound auto fluorescence at 460 nm (blue) in HepG2 cells (AID 720687)
Summary of the method: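 Cells (2,000/well in MEM with 10% FBS) attached overnight at 37 C, then were exposed to compound or DMSO for 1 hr at 37 C, 5% CO2. Fluorescence read at Ex/Em 405/460 nm, expressed as triamterene-equivalent signal.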

[10] = target: Glucocorticoid receptor (Homo sapiens) (UniProt P04150); assay: qHTS assay to identify small molecule agonists of the glucocorticoid receptor (GR) signaling pathway (AID 720691; active = well fitted activation curve with a large enough effect in the signal ratio in the repeat runs, not every such curve was filed as active; the % refers to the signal ratio)
Summary of the method: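 Reporter read-out: fluorescence intensity following 2 h room-temperature LiveBLAzer B/G FRET substrate loading. Prior step: GR-bla HeLa cells held 4 h, then treated 18 h at 37 C.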

Measured: Potency

NC(N)=NC(N)=NCCc1ccccc1
not listed: [9] | [10]
inactive: all other assays above

Cc1cnc(NC(=O)C2=C(O)c3ccccc3S(=O)(=O)N2C)s1
not listed: [9] | [10]
inactive: all other assays above

O=C1CCCCCN1
not listed: [7] | [8] | [10]
inactive: all other assays above

NC(=O)c1ccc([N+](=O)[O-])cc1Cl
not listed: [10]
inactive: all other assays above

COc1cc(C=O)ccc1O
not listed: [7] | [8] | [10]
inactive: all other assays above

NCCNc1cccc2ccccc12
not listed: [9] | [10]
inactive: all other assays above

COCC(C)N (centres undefined)
not listed: [10]
inactive: all other assays above

COC(=O)c1ccc(O)cc1
not listed: [10]
inactive: all other assays above

Cc1cccc(Nc2cc(Cl)nc(SCC(=O)O)n2)c1C
not listed: [10]
inactive: all other assays above

OCCCc1ccccc1
not listed: [9] | [10]
inactive: all other assays above

C1CNCCN1
not listed: [9]
inactive: all other assays above

O=C(O)CCCCC1CCSS1 (centres undefined)
not listed: [9] | [10]
inactive: all other assays above

CC(C)(C)NCC(O)c1ccc(O)c(CO)c1 (centres undefined)
not listed: [9]
inactive: all other assays above

CC(C)Cc1ccc(C(C)C(=O)O)cc1 (centres undefined)
not listed: [9] | [10]
inactive: all other assays above

COC1=CC(=O)C[C@@H](C)[C@]12Oc1c(Cl)c(OC)cc(OC)c1C2=O
not listed: [9]
inactive: all other assays above

C[C@]12C[C@H](O)[C@H]3[C@@H](CCC4=CC(=O)CC[C@@]43C)[C@@H]1CC[C@@H]2C(=O)CO
active: [8] 674 nM and 390 nM
not listed: [7] | [10]
inactive: all other assays above

CCCCOCCOCCSC#N
not listed: [7] | [10]
inactive: all other assays above

NC(=O)N/N=C/c1ccc([N+](=O)[O-])o1
not listed: [7] | [10]
inactive: all other assays above

NC(=O)OCC(COC(N)=O)c1ccccc1
not listed: [7] | [9]
inactive: all other assays above

O=C(O)CN(CC(=O)O)CC(=O)O
not listed: [7] | [10]
inactive: all other assays above

CCCCCCCC(=O)OCC(O)CO (centres undefined)
not listed: [7] | [9] | [10]
inactive: all other assays above

COc1ccccc1O
not listed: [7] | [9] | [10]
inactive: all other assays above

Oc1cccc(O)c1
not listed: [7]
inactive: all other assays above

Cc1ccc(O)c(-n2nc3ccccc3n2)c1
not listed: [7] | [10]
inactive: all other assays above

c1ccc2[nH]c(-c3cscn3)nc2c1
not listed: [7] | [10]
inactive: all other assays above

O=C(OCc1ccccc1)c1ccccc1
not listed: [7] | [9] | [10]
inactive: all other assays above

Cn1cnc2c1c(=O)[nH]c(=O)n2C
not listed: [7] | [9] | [10]
inactive: all other assays above

N[C@@H](Cc1c[nH]c2ccc(O)cc12)C(=O)O
not listed: [7] | [10]
inactive: all other assays above

CC1=NN(c2ccccc2)C(=O)C1
not listed: [7] | [10]
inactive: all other assays above

CCCCCCCCCCCCCC(=O)OC(C)C
not listed: [7] | [9] | [10]
inactive: all other assays above

CC(C)(C)CC(C)(C)c1ccc(O)c(-n2nc3ccccc3n2)c1
not listed: [7]
inactive: all other assays above

COc1ccc(O)cc1
not listed: [7] | [9]
inactive: all other assays above

CN/C(=C\[N+](=O)[O-])NCCSCc1ccc(CN(C)C)o1
not listed: [7]
inactive: all other assays above

CC(O)COc1ccccc1 (centres undefined)
not listed: [7] | [9] | [10]
inactive: all other assays above

CCCCCCCCCCCCCCCCCC(=O)OCC(O)CO (centres undefined)
not listed: [7] | [9]
inactive: all other assays above

CCN1CCCC1=O
not listed: [7] | [9] | [10]
inactive: all other assays above

CC(=O)CCC(C)C
not listed: [7]
inactive: all other assays above

CC(=O)Oc1ccccc1C(=O)O
not listed: [7] | [9] | [10]
inactive: all other assays above

CC(=O)c1ccc(S(=O)(=O)NC(=O)NC2CCCCC2)cc1
not listed: [7] | [10]
inactive: all other assays above

C=C(C)OC(C)=O
not listed: [7] | [9] | [10]
inactive: all other assays above

COc1cc2c(c(OC)c1OC)-c1ccc(OC)c(=O)cc1[C@@H](NC(C)=O)CC2
not listed: [7] | [8] | [9]
inactive: all other assays above

CCCCC/C(C=O)=C\c1ccccc1
not listed: [7] | [10]
inactive: all other assays above

CC(C)=CCC/C(C)=C/CO
not listed: [7] | [10]
inactive: all other assays above

O=c1cc[nH]c(=O)[nH]1
not listed: [7] | [9] | [10]
inactive: all other assays above

CCc1cc(C(N)=S)ccn1
not listed: [7]
inactive: all other assays above
